Screening data: PubChem, National Center for Advancing Translational Sciences (NCATS)
TRHR enhancer-1: allosterically enhances the human TRH receptor. 360,000 compounds, 0.66% hits. TRHR cells, fluo-8 calcium fluorescence, EC20 TRH enhancement. enhancement, % at 2 µM. P34981; in the data active means enhancement above about 30%; further: 0% is about no effect
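TRHR-expressing cells loaded with fluo-8 calcium dye were read kinetically (ex 480/em 530) during compound addition, then stimulated with an EC20 of TRH (10 nM final). Enhancement of the Gq-mediated intracellular calcium response was scored.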
TRHR agonist-1: TRH receptor (human) agonism | P34981 | TRHR cells, calcium flux fluo-8, FDSS agonist mode | activation, % at 2 µM | 360,000 compounds, 0.18% hits | AID 493084; in the data active means activation above about 30%; further: 0% is about no effect
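Steps: seed TRHR cells overnight; add fluo-8 no-wash Ca dye, RT 30 min–1.5 h; record 10 s baseline; pin-transfer compounds; monitor fluorescence 1 cycle/s for the agonist window. Calcium increases flag candidate agonists.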
D1 agonist: human D1 receptor agonism | P21728 | HEK293 T-REx D1 cells, calcium flux, agonist mode | 360,000 compounds, 1% hits | activation, % at 2 µM; in the data active means activation above about 30%; further: 0% is about no effect
Target sequence (P21728 whole entry, looked up): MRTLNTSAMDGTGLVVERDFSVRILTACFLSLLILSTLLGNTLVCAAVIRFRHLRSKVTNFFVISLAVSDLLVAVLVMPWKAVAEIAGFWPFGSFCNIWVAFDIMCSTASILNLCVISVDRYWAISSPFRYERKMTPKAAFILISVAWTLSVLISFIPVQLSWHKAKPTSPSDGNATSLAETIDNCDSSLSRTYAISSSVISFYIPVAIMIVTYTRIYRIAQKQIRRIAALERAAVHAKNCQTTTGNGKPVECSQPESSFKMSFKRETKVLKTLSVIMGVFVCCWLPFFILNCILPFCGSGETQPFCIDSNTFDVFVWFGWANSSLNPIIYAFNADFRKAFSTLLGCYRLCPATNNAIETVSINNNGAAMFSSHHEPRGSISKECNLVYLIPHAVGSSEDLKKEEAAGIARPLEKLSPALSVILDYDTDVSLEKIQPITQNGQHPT
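Inducible HEK293 T-REx D1 cells, force-coupled to calcium signalling, were plated at 4000 cells/well with tetracycline and held overnight at 30 C. After no-wash calcium dye loading, compound-evoked calcium rise over 180 s flagged agonists.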
D1 PAM: human D1 dopamine receptor positive modulation. P21728. HEK293 TREx D1 cells, calcium flux, dopamine EC20 potentiation. potentiation, % at 10 µM. 360,000 compounds, 0.036% hits. AID 504651; in the data active means potentiation above about 30%; further: 0% is about no effect
D1 antag: antagonists of human D1 dopamine receptor. P21728. HEK293 TREx D1 cells, calcium flux, dopamine EC80; stronger effect = lower value. activity change, negative = inhibition, % at 10 µM. 360,000 compounds, 3.2% hits. AID 504652; in the data active means activity change below about -30%; further: on the % scale 0 is the no-effect control and ±100 the full control effect
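Using tetracycline-induced force-coupled D1 Hek293 cells and a calcium dye, signals were followed for 180 s after compound, then for 180 s after EC80 dopamine, to detect inhibitors.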
TRHR enhancer-2: confirmation of human TRH receptor allosteric enhancers; shares compounds with TRHR enhancer-1; TRH receptor cell assay, enhancer confirmation qHTS; activity change, negative = inhibition, % at 46.1 µM; 970 tested, under 10 active;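 further: compound effect scored on response to added TRH at EC20 of 10 nM; 0% is about no effect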
TRHR agonist-2: human TRH receptor agonism confirmation; shares compounds with TRHR enhancer-1; TRHR-expressing cells, agonist activation read-out; Potency, µM (top dose mostly 46.1 µM), inactives show at the top dose activation, hits mostly activators; 970 compounds, 8% hits; AID 493078; further: potency means the concentration at half of the fitted maximal effect; 0% is about no effect; nearly all actives have a fitted effect of over 75% in size
Starred values were filed as active, the others as inactive; ? = inconclusive; . = no result given. A selection: hits, their analogues and other compounds. The true share with any hit is near 4.7%. Unless noted, the call rests on the fitted dose curve; in most records, active means well fitted curve in the direction sought with a large enough effect; inconclusive means small, poorly fitted or top-dose-only effect, or another doubt; inactive means no such curve, though single readings can be large; an effect the other way counts as inactive or inconclusive.

SMILES	TRHR enhancer-1	TRHR agonist-1	D1 agonist	D1 PAM	D1 antag	TRHR enhancer-2	TRHR agonist-2
CCN(C(=O)COC(=O)/C=C/c1ccccc1Cl)c1c(N)n(Cc2ccccc2)c(=O)[nH]c1=O	52*	1	1	2	4	-3	2%
Cc1ccc(Nc2nnc(SCC(=O)NC3CC3)s2)cc1	2	0	1	.	-6	.	.
COc1ccc(CCn2c3c(c(=O)[nH]c2=O)C(NC(=O)c2ccccc2F)(C(F)(F)F)C(=O)N3)cc1OC (stereo not drawn)	3	0	1	2	0	.	.
O=C(Nc1ncccc1O)c1c(O)c2ccccc2[nH]c1=O	-6	27	0	-3	15	5	-1%
CC(=O)c1cccc(NC(=O)NCCc2c[nH]c3ccccc23)c1	-1	-1	5	13	-12	.	.
CCCCC(=O)Nc1ccc(N2CCN(C(=O)c3ccco3)CC2)cc1	4	-1	2	-10	3	.	.
COc1ccc(NC(=O)Cn2nnc(-c3ccccc3NS(=O)(=O)c3ccc(OC)cc3)n2)cc1	41*	0	0	-2	8	5	0%
COc1ccc(Br)cc1C(=O)Nc1ccc(C(=O)NCC(C)C)cc1	46*	-2	2	-8	5	10	1%
CN1CCC(=NNC(=O)CSc2ccc(Cl)cc2)CC1	44*	0	1	1	1	-5	0%
O=S(=O)(NC1CCCCC1N1CCN(c2ccccc2F)CC1)c1ccc(Cl)cc1 (stereo not drawn)	-9	33*	6	-4	-9	-10	?
COc1ccc(CNC(=O)c2c(Nc3ccc(OC)cc3OC)sc(C(=O)c3ccc(Cl)cc3)c2N)cc1	0	1	16	2	-26	.	.
CCOCc1c(C(=O)Nc2ccccc2N2CCN(C)CC2)oc2ccccc12	44*	0	-1	0	-1	-5	6%
Cc1nc(S(=O)(=O)N2CCN(C3c4ccccc4-c4ccccc43)CC2)cn1C	43*	1	5	6	22	8	5%
O=C(O)c1cccc2c1C(=O)c1cccc3snc-2c13	1	1	2	-6	-16	.	.
Cc1ccccc1C(=O)Nc1ccccc1C(=O)OCc1cc(=O)n2nc(C3CC3)sc2n1	5	-2	2	3	-10	.	.
CN(C)C(=O)/C(=C/c1cn(-c2ccccc2)nc1-c1cccc([N+](=O)[O-])c1)NC(=O)c1ccccc1	43*	-1	1	1	-19	4	-1%
COc1ccc(NC2CCCN(C(=O)CSc3ccncc3)C2)cc1 (stereo not drawn)	83*	0	3	-8	44	-1	-1%
Cc1ccc(-c2nnc(Nc3ccc(CC(N)=O)cc3)c3ccccc23)cc1S(N)(=O)=O	52*	0	2	1	2	-5	3%
Cc1sccc1C1C(C#N)=C(N)SC(N)=C1C#N	-6	4	14	-2	-15	.	.
Cc1cc(NCCCn2ccnc2)n2nc(C)c(-c3ccccc3)c2n1	-2	-1	0	-1	-3	.	.
Cc1c(O)ccc2cc(S(=O)(=O)c3ccccc3)c(=O)oc12	2	37*	32*	1	-2	1	23µM*
CN1CCCc2cc3c(C(F)(F)F)cc(=O)oc3nc21	2	49*	53*	-1	2	3	18µM*
Cc1ccc(S(=O)(=O)NNC(=O)Nc2ccc(Cl)cc2)cc1	-6	0	1	-5	4	.	.
CCn1c(NCc2ccco2)nc2ccccc21	-1	0	-1	-7	22	.	.
COc1cc2c(cc1OC)C(C(=O)Nc1cc(OC)c(OC)c(OC)c1)C(c1cccnc1)N(C)C2=O (stereo not drawn)	-3	1	4	-4	-3	.	.
